Only some compounds are listed: those with a hit (about 7.8% of all), similar ones and a draw of the others.
Vaccinia Venus = qHTS for Stage-Specific Inhibitors of Vaccinia Orthopoxvirus: Venus Reporter Primary qHTS; Vaccinia virus Venus reporter expression, fluorescence; Potency, µM (highest dose often 36.5 µM), without a hit: top-dose activity change, negative = inhibition, actives largely listed as inhibitors; 330,000 compounds, 0.46% hits; calls by dose curve; tested in A549 cells; note: potency is the fitted concentration of half-maximal effect; nearly all actives have a fitted effect of over 30% in size
Marburg entry inh = qHTS for inhibitors of binding or entry into cells for Marburg Virus. Marburg virus pseudotyped entry inhibition, cell reporter. Potency, µM (titrated, usually from 37.8 µM), without a hit: top-dose activity change, negative = inhibition, most hits filed as inhibitors. 300,000 compounds, 1.8% hits; calls by dose curve; tested in HEK293 cells; note: potency is the fitted concentration of half-maximal effect
HCV inh = qHTS Assay for Inhibitors of Hepatitis C Virus (HCV). AID 651820, 2012. Potency, µM (titrated, usually from 41.8 µM), inactives show top-dose activity change, negative = inhibition, hits mostly inhibitors. Huh7.5.1 HCVcc-Cre infection, luciferase reporter, 44 h. 340,000 compounds, 3.4% hits; active = well fitted inhibition curve with a large enough effect; inconclusive = small, poorly fitted or top-dose-only effect, or another doubt; inactive = no such curve, though single readings can be large or run the other way; note: potency is the fitted concentration of half-maximal effect
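Cells seeded at 1,000/well and cultured 4 h, then compounds added followed by HCVcc-Cre virus (~0.5 moi). After 44 h further culture, luciferase substrate was added, plates held 15 min at room temperature, and luminescence read for 15 sec.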
HCMV inh = qHTS Assay for inhibitors of the human cytomegalovirus (HCMV) | 410,000 compounds, 4.5% hits | HFF cells, HCMV-luciferase reporter, 72 h; hits give low values | activity change, negative = inhibition, % at 57.5 µM | AID 1259415, 2018; in the data active = activity change below about -60%; inconclusive = no clear call, values can overlap the other calls; inactive = above about -39%
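Inhibition of viral replication was scored as loss of reporter luminescence in HFFs infected with HCMV-luciferase (MOI 1 PFU/cell) for 72 h; compounds tested at 2 doses, normalized to buffer and Salinomycin controls.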
Vaccinia mCherry = qHTS for Stage-Specific Inhibitors of Vaccinia Orthopoxvirus: mCherry Reporter Primary qHTS. Vaccinia virus mCherry reporter infection, fluorescence. Potency, µM (series often up to 36.5 µM), for the others: top-dose activity change, negative = inhibition, usual class: inhibitors. 310,000 compounds, 0.63% hits. AID 720579, 2013; calls by dose curve; tested in A549 cells; note: potency is the fitted concentration of half-maximal effect; nearly all actives have a fitted effect of over 35% in size
Lassa entry inh = qHTS for Inhibitors of binding or entry into cells for Lassa Virus; Lassa virus pseudotype entry inhibition, cell reporter; Potency, µM (series often up to 37.9 µM), for inactives: at the top dose activity change, negative = inhibition, usual class: inhibitors; 300,000 compounds, 1.2% hits; AID 540256, 2011; calls by dose curve; tested in HEK293 cells; note: potency is the fitted concentration of half-maximal effect; nearly all actives have a fitted effect of over 50% in size
* = called active by the depositor; i = inactive; ? = inconclusive; nt = no result shown; ! = a repeat was not active; [ ] = dose if it differs, or a comment. % is set by controls: 0 for no effect and ±100 for the full control effect.

SMILES	Vaccinia Venus	Marburg entry inh	HCV inh	HCMV inh	Vaccinia mCherry	Lassa entry inh
O=C(CC1(O)C(=O)Nc2cc(Cl)cc(Cl)c21)c1ccncc1 (centres undefined)	nt	?	11µM*	39	nt	?
CCCc1ccc(Oc2c(-c3ccc(O)c(C)c3O)n[nH]c2C)cc1	nt	?	?	1	nt	?
CC(C)(CNC(=O)c1cnn(-c2ncc3c(n2)-c2ccccc2CCC3)c1C1CC1)N1CCOCC1	-7%	nt	nt	nt	-17%	nt
CCN1C(=NCCCOC(C)C)NC(c2ccccc2)C(C(=O)OC)=C1C (centres undefined)	nt	-3%[14.2 µM]	nt	nt	nt	?
COc1ccc(C(=O)NNc2ncnc3c2cnn3-c2cccc(Cl)c2)cc1OC	?	nt	nt	-86*	?	?
O=C(NCc1ccc2[nH]c3c(c2c1)CCCC3)c1ccc(S(=O)(=O)N2CCCC2)cc1	7%	-4%	?	-79*	-6%	?
COc1ccc(C(=O)NC(=S)Nc2ccc(CN3CCOCC3)cc2)cc1Br	nt	nt	-5%	-64*	nt	nt
CC(C)(C)c1ccc(C(=O)Nc2nc3nc(-c4ccccc4)cc(=O)n3[nH]2)cc1	-2%[7.34 µM]	7%[46.1 µM]	nt	18	-7%[7.34 µM]	-2%[46.1 µM]
O=C(CN1CCN(c2ccccc2F)CC1)c1c[nH]c2ccc(F)cc12	nt	12µM*	?	-24	nt	?
CCOc1ccc(Br)cc1C(=O)N/N=C/c1c[nH]c2ccccc12	nt	nt	13µM*	13	nt	nt
CCOc1ccc(-c2cn3c(n2)sc2cc(C(=O)NCCc4ccc(OC)cc4OC)ccc23)cc1	-12%	?	nt	nt	-11%	nt
O=C(Nc1ccccc1)c1nc2ccccc2s1	-9%	?	-21%	161	i	11µM*
CCOP(=O)(Nc1ccc2c(c1)C(=NNC(N)=S)c1ccccc1-2)OCC	?	?	11µM*	30	11µM*	-20%
CCC(C)Cn1cnc2c(Sc3c([N+](=O)[O-])ncn3C)nc(N)nc21 (centres undefined)	?	?	-27%	-34	16µM*	5%[46.1 µM]
COc1ccc(Cn2c(CCC(=O)Nc3cccc(OC)c3)nc3cccnc32)cc1	-29%	2%[46.1 µM]	nt	-18	-19%	?
CCNC(=S)N1CCN(c2ccccn2)CC1	-14%	-5%[46.1 µM]	3%	2	-6%	4%[46.1 µM]
COc1ccc(CCN2C(=O)c3[nH]nc(-c4ccccc4O)c3C2c2cccc(O)c2)cc1OC (centres undefined)	-28%	7%	?	90	?	?
O=C(COC(=O)c1ccc[nH]c1=O)Nc1ccc(S(=O)(=O)N2CCCC2)cc1	nt	nt	1%	?	nt	nt
COc1cc(/C=N/NC(N)=S)ccc1OCc1ccc(C)cc1	?	?	?	?	11µM*	?
Cc1cnnc2ccccc12	-5%	nt	nt	nt	i	nt
CN(C)c1ccc(/C=N/NC(=O)C2CC2c2ccccc2)cc1 (centres undefined)	nt	nt	-9%	32	nt	nt
CCCc1c(-c2ccc(F)cc2F)ncn1Cc1ccccc1OC	-14%	nt	nt	-78*	-5%	nt
O=C(NNC(=O)C1CCN(Cc2ccccc2)CC1)c1cccc(Cl)c1	-19%	?	10µM*	-12	nt	0%
c1ccc(-[n+]2nc(Nc3cccc4ccccc34)sc2-c2c3ccccc3cc3ccccc23)cc1	-29%	nt	3.5µM*	nt	i	nt
Cc1ccc(-c2cn3c(n2)sc2cc(C(=O)NCCCN4CCCCCC4)ccc23)cc1	?	nt	nt	nt	?	14%[46.1 µM]
